The term inhibition denotes the drop in the measured response relative to a control, in per cent.

This passage reports inhibition results from PubChem BioAssay AID624255 (Broad Institute, 2012).

In all, about 77,000 compounds went through this assay and about 4,600 (6%) were called active. Another 1% or so got no clear call; they are omitted. Only a selection was taken, and actives are over-represented in it overall. A number with no mark means an inactive call.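 Rule for the calls: active = mean inhibition above about 93%, with at least 55% of replicates each passing it (limit read from the data, passing the limit was not always enough); inconclusive = only one of those two conditions holds; inactive = neither condition holds.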

This assay is described as follows: growth inhibition of T. cruzi in host fibroblasts – cell-based, beta-gal Tulahuen parasites, NIH3T3 host, luminescence, primary screen (AID 624255). The settings on record: T. cruzi beta-gal in NIH3T3, GalScreen luminescence, 90 h; at 8.34 µM; stronger effect = higher value.
As to `C[C@@H]1CCCCO[C@@H](CN(C)C(=O)Nc2ccc(C(F)(F)F)cc2)[C@H](C)CN([C@H](C)CO)C(=O)c2cc(NC(=O)c3ccccc3)ccc2O1`, the inhibition is 94.9%.
On to `COc1ccc(CN(C)C[C@@H]2Oc3ccc(NC(=O)Nc4cccc5ccccc45)cc3C(=O)N([C@H](C)CO)C[C@H]2C)cc1`, for which the inhibition was 74.4%.
As for `COCC#Cc1cnc2c(c1)C(=O)N([C@H](C)CO)C[C@@H](C)[C@@H](CN(C)C(=O)Nc1cccc(F)c1)O2`, the figure is 8.75%; as for `O=C(c1ccncc1)N1CCCCN2[C@H](CO)[C@@H](c3ccc(C#Cc4ccccn4)cc3)[C@H]2C1`, 91.2%.
For the molecule `O=C(c1cccc(F)c1)N1CCCCN2[C@H](CO)[C@@H](c3ccc(-c4cncnc4)cc3)[C@H]2C1`, the inhibition is 44.2%.
On to `O=C(C[C@@H]1C[C@@H]2c3cc(NC(=O)Nc4ccc(C(F)(F)F)cc4)ccc3O[C@@H]2[C@@H](CO)O1)NCCc1ccccc1`, for which the inhibition is 93.5%.
`O=C(C[C@H]1C[C@H]2c3cc(NC(=O)Cc4ccncc4)ccc3O[C@H]2[C@@H](CO)O1)NCc1cccc(F)c1`: the inhibition was -15.1%.
As for `C/C=C/c1ccc([C@H]2[C@@H](CNC(=O)NC(C)C)N(C(=O)C3CCC3)[C@H]2CO)cc1`, the figure is 7.28%; as for `CO[C@H]1CN(C)C(=O)c2cc(NC(=O)Nc3cccc(F)c3)ccc2OC[C@H](C)N(C(C)=O)C[C@H]1C`, 26.3%; as for `COCC#Cc1ccc([C@@H]2[C@@H](CO)N3CCCCN(C(=O)COC)C[C@@H]23)cc1`, 12.3%.
`CC(C)C#Cc1ccc([C@@H]2[C@@H](C#N)N(C(=O)C3CC3)[C@@H]2CO)cc1`: the inhibition is 68.6%.
Consider `C[C@@H]1CN([C@@H](C)CO)S(=O)(=O)c2ccc(C3=CCCCC3)cc2O[C@@H]1CN(C)Cc1cccc(C(=O)O)c1`, for which the inhibition was 24%.
As to `C[C@H]1CCCCO[C@H](CN(C)S(=O)(=O)c2ccc(Cl)cc2)[C@@H](C)CN([C@@H](C)CO)C(=O)c2cc(NC(=O)Nc3ccc4c(c3)OCO4)ccc2O1`, the inhibition is 105% (active).
`CCCC(=O)Nc1ccc2c(c1)C(=O)N(C)[C@H]1CC[C@@H](CC(=O)NCc3ccccc3)O[C@@H]1CO2`: the inhibition was -21.7%.
As for `C[C@H](CO)N1C[C@H](C)[C@H](CN(C)C(=O)C2CCOCC2)Oc2ncc(C#Cc3ccccc3F)cc2C1=O`, the figure is -27.2%; as for `CNC(=O)C[C@@H]1CC[C@@H]2[C@@H](COc3ccc(NC(=O)Cc4cccs4)cc3C(=O)N2C)O1`, -40.4%; as for `CCCN1[C@H](C(=O)NC2Cc3ccccc3C2)[C@@H](CO)[C@@H]2Cn3c(cccc3=O)[C@@H]21`, -19.6%.
The value for `N#C[C@@H]1[C@H](c2ccc(C#Cc3cccc(F)c3)cc2)[C@@H](CO)N1C(=O)C1CCCC1` was 97.3% (active).
As for `COc1ccc(S(=O)(=O)Nc2ccc3c(c2)C(=O)N([C@H](C)CO)C[C@@H](C)[C@H](CN(C)Cc2ccccc2)O3)cc1`, the figure is 13.7%; as for `CC(C)(O)C#Cc1ccc([C@@H]2[C@H](CO)N3CCCCN(C(=O)c4cccc(F)c4)C[C@@H]23)cc1`, 112% (active); as for `COCC(=O)N(C)C[C@H]1Oc2cc(C#CC3CCCC3)ccc2S(=O)(=O)N([C@H](C)CO)C[C@@H]1C`, 22.9%.
Take `C[C@@H]1CN([C@H](C)CO)C(=O)c2cc(/C=C/c3ccccc3)cnc2O[C@@H]1CN(C)Cc1ccncc1`: the inhibition is 96.3% (active).
For the molecule `N#C[C@H]1[C@@H](c2ccc(C3=CCCCC3)cc2)[C@@H](CO)N1C(=O)Cc1ccncc1`, the inhibition is 57.5%.
The value for `N#Cc1cccc(-c2ccc3c(c2)[C@H]2[C@H](CCN2Cc2ccc4c(c2)OCO4)[C@@H](CO)N3)c1` was 27.1%; that for `CO[C@@H]1CN(C)C(=O)c2cc(NC(=O)C3CCC3)ccc2OC[C@H](C)N(Cc2nccs2)C[C@H]1C` was -2.54%.
As for `C[C@@H]1CN([C@@H](C)CO)S(=O)(=O)c2ccc(C3=CCCCC3)cc2O[C@@H]1CN(C)C(=O)CN(C)C`, the figure is 84.4%; as for `COCC(=O)N(C)C[C@@H]1Oc2ncc(C#Cc3ccccc3OC)cc2C(=O)N([C@@H](C)CO)C[C@H]1C`, 113% (active); as for `COc1cccc(C#Cc2ccc([C@@H]3[C@H](C#N)N[C@H]3CO)cc2)c1`, 101% (active).
The value for `C[C@@H](O)C#Cc1ccc([C@H]2[C@@H](CO)N3CCCCN(CC4CC4)C[C@@H]23)cc1` was 29.6%; that for `C[C@@H]1CCCCO[C@@H](CN(C)C(=O)NC2CCCCC2)[C@H](C)CN([C@@H](C)CO)C(=O)c2cc(NC(=O)Nc3ccc(F)cc3)ccc2O1` was 54.3%.
Regarding `C[C@@H]1CN([C@H](C)CO)C(=O)c2cc(NS(=O)(=O)c3cccs3)ccc2O[C@@H](C)CCCCO[C@@H]1CN(C)S(=O)(=O)c1ccc(Cl)cc1`, the inhibition is 109% (active).
Turning to `C[C@H](CO)N1C[C@H](C)[C@H](CN(C)Cc2ccccc2)OCCCC[C@H](C)Oc2ccc(NC(=O)c3ccccc3)cc2C1=O`, the inhibition was 71.5%.
On to `O=C(c1cccnc1)N1C[C@H]2[C@@H](c3ccccc31)[C@H](CO)N2C(=O)C1CC1`, for which the inhibition is 32.1%.
For `CCN1[C@@H]2c3ccc(C4=CCCC4)c(=O)n3C[C@@H]2[C@@H](CO)[C@@H]1C(=O)NCc1ccccn1`, the inhibition is 26.1%.
As to `CCCC#Cc1ccc([C@H]2[C@@H](CO)N3CCCCN(C(=O)c4ccc5c(c4)OCO5)C[C@@H]23)cc1`, the inhibition was 50.9%.
As to `Cc1ccccc1-c1ccc([C@@H]2[C@H](CO)N3CCCCN(S(=O)(=O)c4ccc(F)cc4)C[C@@H]23)cc1`, the inhibition is 112% (active).
For `O=C(NCC[C@@H]1CC[C@@H](NC(=O)c2ccccc2F)[C@H](CO)O1)c1ccc2c(c1)OCO2`, the inhibition is 20.7%.
In the case of `C[C@H](CO)N1C[C@H](C)[C@@H](CN(C)Cc2ccccc2)Oc2ccc(NC(=O)Nc3ccc4c(c3)OCO4)cc2C1=O`, the inhibition was 8.73%.
Take `C[C@@H]1CN([C@@H](C)CO)C(=O)c2cc(C#CC3CCCCC3)cnc2O[C@@H]1CN(C)Cc1cncnc1`: the inhibition is 53.7%.
As for `O=C(C[C@H]1CC[C@H]2[C@@H](COC[C@@H](O)CN2Cc2cccc(C(F)(F)F)c2)O1)NCc1ccncc1`, the figure is 73.9%; as for `C[C@@H]1CN([C@@H](C)CO)S(=O)(=O)c2ccc(C#Cc3cccnc3)cc2O[C@@H]1CN(C)C`, -8.96%; as for `C[C@@H]1CN([C@H](C)CO)S(=O)(=O)c2ccc(C#CCN(C)C)cc2O[C@H]1CN(C)C(=O)CC1CC1`, 92.5%.
As for `C[C@@H]1CN([C@H](C)CO)C(=O)Cc2cc(NC(=O)Cc3cn(C)c4ccccc34)ccc2O[C@@H]1CN(C)Cc1ccc(C(F)(F)F)cc1`, the figure is 89.6%; as for `Cc1noc(C)c1NC(=O)Nc1ccc2c(c1)C(=O)N([C@H](C)CO)C[C@@H](C)[C@H](CN(C)C(=O)Nc1cccc3ccccc13)OCCCC[C@@H](C)O2`, 80.3%.
As to `CCNC(=O)Nc1ccc2c(c1)C(=O)N(C)[C@H]1CC[C@H](CC(=O)NCC3CCCCC3)O[C@@H]1CO2`, the inhibition was 25.8%.
The value for `C[C@@H]1CN([C@H](C)CO)S(=O)(=O)c2ccc(C3=CCCC3)cc2O[C@H]1CN(C)C(=O)c1ccccc1` was -0.873%; that for `C[C@@H]1CN([C@@H](C)CO)S(=O)(=O)c2ccc(C#Cc3ccncc3)cc2O[C@@H]1CN(C)S(=O)(=O)c1ccccc1` was 11.5%.
`C[C@@H]1CN([C@H](C)CO)C(=O)c2cc(Br)cnc2O[C@@H]1CN(C)C(=O)Nc1ccc(F)cc1`: the inhibition was -142%.
The value for `CC(=O)N(C)C[C@@H]1Oc2cc(-c3cccnc3)ccc2S(=O)(=O)N([C@H](C)CO)C[C@H]1C` was -140%; that for `CC(C)CC#Cc1ccc2c(c1)O[C@H](CN(C)C(=O)c1cccnc1)[C@@H](C)CN([C@H](C)CO)S2(=O)=O` was 78.2%.
As for `O=C(Nc1cc(F)ccc1F)N1CCCCN2[C@H](C1)[C@H](c1ccc(-c3cccnc3)cc1)[C@@H]2CO`, the inhibition was 89.5%.
The value for `O=S(=O)(c1ccccc1)N1CC[C@@H]2[C@@H](CO)Nc3ccc(C#Cc4cccc(F)c4)cc3[C@@H]21` was 105% (active); that for `O=S(=O)(c1ccc(F)cc1)N1CCCCN2[C@H](C1)[C@H](c1ccc(C3=CCCCC3)cc1)[C@@H]2CO` was 99.1% (active); that for `O=C(Cc1ccccc1)N1CC[C@H]2[C@H](CO)Nc3ccc(-c4ccccc4F)cc3[C@H]21` was 111% (active).
In the case of `COCC(=O)Nc1ccc2c(c1)[C@@H]1C[C@@H](CC(=O)N3CCN(C)CC3)O[C@H](CO)[C@@H]1O2`, the inhibition is -9.47%.
With `CC=Cc1ccc2n(c1=O)C[C@H]1[C@H](CO)[C@@H](C(=O)NC3CCCC3)N(Cc3ccncc3)[C@@H]21` (mixture of isomers), the inhibition is -33.3%.
`COc1ccc(S(=O)(=O)Nc2ccc3c(c2)C(=O)N([C@H](C)CO)C[C@@H](C)[C@H](CN(C)S(=O)(=O)c2ccc(Cl)cc2)OCCCC[C@@H](C)O3)cc1`: the inhibition is 87%.
Take `O=C(C[C@@H]1C=C[C@H](NC(=O)Nc2ccc3c(c2)OCO3)[C@H](CO)O1)NCc1ccccc1`: the inhibition was 17.2%.
Turning to `C[C@@H]1CN([C@H](C)CO)C(=O)c2cccc(NS(=O)(=O)c3cn(C)cn3)c2O[C@H]1CN(C)CC1CC1`, the inhibition was 27.4%.
On to `C[C@@H]1CN([C@@H](C)CO)C(=O)c2cc(NC(=O)C3CCCCC3)ccc2O[C@@H](C)CCCCO[C@@H]1CN(C)Cc1ccc(C(=O)O)cc1`, for which the inhibition was 15.2%.
The value for `CC(C)NC(=O)N1[C@H](C#N)[C@H](c2ccc(C#CC3CCCCC3)cc2)[C@H]1CO` was 107% (active); that for `N#C[C@@H]1N[C@@H](CO)[C@@H]1c1ccc(C#Cc2ccccc2F)cc1` was 79.1%; that for `C[C@@H]1CN([C@@H](C)CO)S(=O)(=O)c2ccc(-c3ccncc3)cc2O[C@@H]1CN(C)C(=O)Nc1ccc(F)cc1` was 100% (active).
For the molecule `C[C@@H]1CCCCO[C@H](CN(C)S(=O)(=O)c2ccc(Cl)cc2)[C@H](C)CN([C@H](C)CO)C(=O)c2cc(NC(=O)NC3CCCCC3)ccc2O1`, the inhibition was 92.2%.
